Values joined by “and” are separate entries in the source; they are usually repeats but may differ in a detail not shown here. Equal values may be shown once. Records with an inconclusive call do not appear. Where a call stands in place of a potency, no number is given. Where a structure was tested more than once in an assay, its records may differ in their call. Active and inactive are the calls of the source. Calls follow the shape of the full dose curve.
Potency is read from the fitted curve at half-maximal effect.

The assay in a line: qHTS assay to identify small molecule agonists of the progesterone receptor (PR) signaling pathway - cell viability counter screen (AID 1346799). Also: nearly all actives have a fitted effect of over 45% in size. The settings on record: PR-UAS-bla HEK293T viability, CellTiter-Glo luminescence, 16 h; series mostly up to 92.4 µM. An excerpt: National Center for Advancing Translational Sciences [NCATS]
NIH Chemical Genomics Center [NCGC]
U.S. Environmental Protection Agency [EPA]
National Institutes of Environmental Health Sciences [NIEHS]
National Toxicology Program [NTP]
U.S. Food and Drug Administration [FDA]
Progesterone receptor (PR), a nuclear hormone receptor, plays an important role in development, metabolic homeostasis and reproduction. It is activated by the steroid hormone progesterone. Endocrine disrupting chemicals (EDCs) and their interactions with steroid hormone receptors like PR causes disruption of normal endocrine function. To identify the compounds that stimulate PR signaling, a PR-UAS-bla GripTite cell line i.e. PR-UAS-bla HEK293T (Invitrogen, Carlsbad, CA, USA) containing a beta-lactamase reporter gene under the control of an UAS response element was used to screen Tox21 10K compound library. The cytotoxicity of the Tox21 compound library against the PR-bla cell line was tested in parallel by measuring the cell viability using CellTiter-Glo assay in the same wells.
Tox21 Assay Protocol Summary:
PR-UAS-bla HEK293T cells were dispensed at 3,000 cells/5 uL of assay medium containing 2% charcoal stripped FBS per well into black wall/clear-bottom 1536-well plates using a Multidrop Combi (ThermoFisher Scientific, Waltham, MA) dispenser. After the assay plates were incubated at a 37C and 5% CO2 for 6 hr, 23 nL of compounds dissolved in DMSO, positive controls or DMSO only was transferred to the assay plate by a Pintool station (Kalypsys, San Diego, CA). The plates were incubated at 37C and 5% CO2 for 16 hr. Then 1 uL of LiveBLAzer B/G FRET substrate was added using a Flying Reagent Dispenser (FRD, Aurora Discovery, San Diego, CA), the plates were incubated at room temperature for 2 hours, and fluorescence intensity was measured by an Envision plate reader (PerkinElmer, Shelton, CT). For cell viability readout that measures cytotoxicity, 4 uL/well of CellTiter-Glo reagent was added into the assay plates using a FRD. After 30 min incubation at room temperature, the luminescence intensity in the plates was measured using a ViewLux (PerkinElmer) plate reader.
In general terms: Quantitative high-throughput screening tests each substance at several concentrations.
Consider `COC(=O)c1ccc(C)cc1`, for which the Potency result was “inactive”.
In the case of `O=C(O)CCCCCCCCCCCC(=O)O` it was “inactive”.
As to `CC(C)[N+](C)(CCOC(=O)C1c2ccccc2Oc2ccccc21)C(C)C`, the Potency result is “inactive”.
As for `CCCCCC=O`, the Potency result was “inactive”.
Consider `CCCCCCC(C)O` (stereo not given), for which the Potency entry was “inactive”.
Consider `CCCCCCCCCCC(CO)CCCCCCCC` (stereo not given), for which the Potency result was “inactive”.
Regarding `CC1(C)OC(=O)NC1=O`, the Potency result was “inactive”.
For `C[C@]12C=CC(=O)C=C1CC[C@H]1[C@@H]3C[C@@H](O)[C@](O)(C(=O)CO)[C@@]3(C)C[C@H](O)[C@@]12F`, the Potency entry is “inactive”.
With `NCCN`, the Potency result was “inactive”.
For `O=Cc1ccccc1C=O`, the Potency result was “inactive”.
As to `Nc1ccc(O)c(N)c1`, the Potency entry was “inactive”.
In the case of `CN(Cc1cnc2nc(N)nc(N)c2n1)c1ccc(C(=O)N[C@@H](CCC(=O)O)C(=O)O)cc1` it was “inactive”.
In the case of `c1ccc2c(c1)ccc1ncccc12` it was “inactive”.
For the compound `Cc1ccc(N)c([N+](=O)[O-])c1`, the Potency entry was “inactive”.
To `CCCCCCCCCCCCO` belongs “inactive”; to `C=C[C@H]1CN2CC[C@H]1C[C@@H]2[C@@H](O)c1ccnc2ccc(OC)cc12`, “inactive”; to `CCC(=O)O[C@H]1[C@H](O[C@@H]2[C@@H](C)[C@H](O[C@H]3C[C@@](C)(OC)[C@@H](O)[C@H](C)O3)[C@@H](C)C(=O)O[C@H](CC)[C@@](C)(O)[C@H](O)[C@@H](C)C(=O)[C@H](C)C[C@@]2(C)O)O[C@H](C)C[C@@H]1N(C)C`, 14.4 µM (active) and inactive.
As for `c1ccc2ncccc2c1`, the Potency entry was “inactive”.
In the case of `O=S1(=O)CCCO1` it was “inactive”; in that of `COC(=O)CC(=O)OC`, “inactive”; in that of `CN(C)/N=N/c1nc[nH]c1C(N)=O`, “inactive”.
`COc1cc([C@H]2Oc3cc([C@H]4Oc5cc(O)cc(O)c5C(=O)[C@@H]4O)ccc3O[C@@H]2CO)ccc1O`: the Potency result is “inactive”.
For the compound `O=C1OC2(c3ccccc31)c1cc(I)c(O)c(I)c1Oc1c2cc(I)c(O)c1I`, the Potency result is “inactive”.
Regarding `CCC/C=C/C=O`, the Potency result is “inactive”.
In the case of `CC(=O)OC(C)C`, the Potency entry is “inactive”.
In the case of `CCCN1C=CN(C)C1` it was “inactive”; in that of `C/C=C/C(=O)N(CC)c1ccccc1C`, “inactive”.
Turning to `Cc1ccc(C)c(O)c1`, the Potency entry was “inactive”.
For `CN(C)C`, the Potency result was “inactive”.
Regarding `NC[C@H](O)c1ccc(O)c(O)c1`, the Potency result was “inactive”.
In the case of `NCCS(=O)(=O)O`, the Potency entry is “inactive”.
Consider `ClC/C=C/CCl`, for which the Potency entry was “inactive”.
To `C=CCCCCCCCCCC` belongs “inactive”.
In the case of `Cc1ccc(C(C)(C)C)cc1`, the Potency entry was “inactive”.
In the case of `O=C(O)c1ccc(O)cc1`, the Potency entry was “inactive”.
`C=C[C@H]1CN2CC[C@H]1C[C@H]2[C@H](O)c1ccnc2ccc(OC)cc12`: the Potency entry was “inactive”.
Regarding `Cc1ccc(C(C)(C)C)c(O)c1`, the Potency entry was “inactive”.
With `CN(C)CCCN1c2ccccc2Sc2ccc(Cl)cc21`, the Potency was 30.6 µM (active) and 23.7 µM (active).
Regarding `COc1ccc2nc(N)sc2c1`, the Potency entry is “inactive”.
For `CC[C@]12CCCN3CCc4c(n(c5ccccc45)[C@@](O)(C(=O)OC)C1)[C@@H]32`, the Potency entry is “inactive”.

For the origin of these results see PubChem BioAssay (Tox21).
